# aGal spleen mod: inhibitors or activators of human alpha-galactosidase in spleen homogenate | human spleen homogenate, 4MU-alpha-Gal fluorescence, 40 min | 0.008% of 240,000 active | Potency, µM (top dose mostly 80 µM), without a hit: at the top dose activity change, negative = inhibition, most hits filed as inhibitors | P06280;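 further: potency means the concentration at half of the fitted maximal effect; 0% = enzyme with vehicle and -100% = no enzyme basal signal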
#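 Fluorogenic readout (Ex 365/Em 440 nm) of 4-methylumbelliferone released from 1 mM 4-MU-alpha-galactoside by spleen homogenate, 40 min at 37C, pH 5.0. Data normalized to no-enzyme and enzyme controls; Hill-equation AC50 from compound titrations.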
# HPGD inh: HPGD (human) dehydrogenase inhibition; P15428; purified HPGD, NADH fluorescence kinetic, PGE2 substrate; Potency, µM, inactives show at the top dose activity change, negative = inhibition, actives largely listed as inhibitors; 4.3% of 150,000 active; active means well fitted inhibition curve with a large enough effect, not every such curve was filed as active; inconclusive means small, poorly fitted or top-dose-only effect, or another doubt; inactive means no such curve, though single readings can be large or run the other way; further: potency means the concentration at half of the fitted maximal effect
#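 NADH formation kinetics: reaction with 30 uM PGE2 and 1 mM NAD+ (final), 20 nM enzyme, Tris-HCl pH 8 with Tween 20, after 15 min compound preincubation at room temperature. Fluorescence change, last versus first of five reads.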
# ALOX12 inhib: blocks human 12-lipoxygenase activity; P18054; purified 12-hLO, xylenol orange hydroperoxide absorbance; Potency, µM (titrated, usually from 57.1 µM), for the others: top-dose activity change, negative = inhibition, usual class: inhibitors; 0.12% of 150,000 active; AID 1452; further: potency means the concentration at half of the fitted maximal effect; nearly all actives have a fitted effect of over 55% in size
#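 150 nM 12hLO, 25 mM Hepes pH 7.0 + 0.01% Triton X-100; cpd preinc 15 min RT; 40 uM arachidonic acid, 30 min RT; Fe-XO 30 min; A573/A405 ratio as read-out.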
# GLA inh pH 4.5: alpha-galactosidase A (human) inhibition, pH 4.5; P06280; activity change, negative = inhibition, % at 105 µM; purified enzyme, 4-MU-alpha-Gal fluorescence, pH 4.5; 230,000 tested, under 10 active; AID 1467;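 further: 0% = full activity with enzyme and -100% = basal without enzyme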
# Target sequence (P06280 whole entry, looked up): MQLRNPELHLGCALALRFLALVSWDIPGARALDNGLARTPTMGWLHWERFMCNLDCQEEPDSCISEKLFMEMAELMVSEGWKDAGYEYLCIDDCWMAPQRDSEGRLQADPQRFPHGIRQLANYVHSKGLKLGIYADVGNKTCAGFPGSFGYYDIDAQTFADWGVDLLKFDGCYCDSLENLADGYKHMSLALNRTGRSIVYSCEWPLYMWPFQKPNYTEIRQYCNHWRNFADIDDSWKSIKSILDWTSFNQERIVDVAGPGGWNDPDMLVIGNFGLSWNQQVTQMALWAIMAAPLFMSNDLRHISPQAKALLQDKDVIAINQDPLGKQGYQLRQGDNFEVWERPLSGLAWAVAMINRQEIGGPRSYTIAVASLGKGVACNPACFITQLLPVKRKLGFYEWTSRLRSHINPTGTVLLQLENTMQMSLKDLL
# ALDH1A1 block: blocks purified human ALDH1A1 activity; 7.3% of 220,000 active; Potency, µM (top dose mostly 75.3 µM), inactives show top-dose activity, negative = inhibition, usual class: inhibitors; AID 1030; Purified ALDH1A1, NADH fluorescence, propionaldehyde substrate; P00352; active means well fitted inhibition curve with a large enough effect, not every such curve was filed as active; inconclusive means small, poorly fitted or top-dose-only effect, or another doubt; inactive means no such curve, though single readings can be large or run the other way;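 further: potency means the concentration at half of the fitted maximal effect; plate controls were no enzyme wells and a reference inhibitor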
# PNC assembly inh: perinucleolar compartment assembly inhibition | AID 2417 | activity change (PNC), negative = inhibition, % at 10 µM | PC3M PTB-GFP, PNC prevalence imaging, 16 h; stronger effect = lower value | 3.1% of 140,000 active;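 active means readout at or below -70, meaning at least 70% loss of cells showing the perinucleolar compartment, a nuclear body marking cancer cells; inconclusive means readout between -30 and a set limit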;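 further: plate controls were DMSO wells for no effect and camptothecin positive control wells for full effect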
#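 PC3M cells stably expressing PTB-GFP, 750–1000 cells/well, treated 16 h at 37 °C with compound (23 nl of library stock), in duplicate. After paraformaldehyde fixation and Hoechst stain, imaged at 20x; PNC prevalence scored by image analysis.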
# * = called active by the depositor; ? = inconclusive; nt = no result given; [ ] = dose if it differs, or a comment. An excerpt weighted towards active compounds, which were near 10% of everything screened. Unless noted, the call rests on the fitted dose curve; in most records, active means well fitted curve in the direction sought with a large enough effect; inconclusive means small, poorly fitted or top-dose-only effect, or another doubt; inactive means no such curve, though single readings can be large; an effect the other way counts as inactive or inconclusive. Unless noted, on the % scale 0 is the no-effect control and ±100 the full control effect.
SMILES,aGal spleen mod,HPGD inh,ALOX12 inhib,GLA inh pH 4.5,ALDH1A1 block,PNC assembly inh
CC1CCN(c2ncnc3c2cnn3-c2ccccc2)CC1,-8.9%,28.2µM*,-7.8%,10.5,?,6.5
COc1ccc(NC2=NCC(=O)N2c2ccccc2F)c(OC)c1,-3.3%,-4.1%,-0.5%,1.8,7.9%,-28.4
COC(=O)[C@@]1(Cc2ccc(OC)cc2)[C@H]2c3cc(C(=O)N(C)C)n(CCF)c3C[C@H]2CN1C(=O)c1ccccc1,1.7%,-2.2%,-6.2%,-29.6,-2.8%,nt
CC1CCN(C(=O)N2c3ccccc3Sc3ccccc32)CC1,-4.7%,-7.4%,-6.1%,5.5,6.3%,-17.1
CC1CCc2c(C(=O)NCC3CCCO3)csc2C1 (stereo not drawn),18.8%,7.94µM*,-5.3%,1.3,?,-10.8
Cc1ccc(C)c(NS(=O)(=O)c2cc(C(N)=O)ccc2C)c1,-0.2%,-10.9%,-6.3%,-4.5,-2.3%,-80.7*
Cc1noc(C)c1-c1nc(N2CCNCC2)c2ccccc2n1,0.3%,-6.2%,5.6%,3.1,5.6%,nt
COc1ccc(C(C)=O)cc1CSc1nncn1C,0.9%,nt,nt,-1.8[21.1 µM],-3.9%,nt
Fc1ccc(CSc2nnc(-c3cccs3)o2)cc1,1.0%,15.8µM*,-15.6%,4.4,-13.9%,?
[C-]#[N+]c1cc(-c2ccncc2)c(C)[nH]c1=O,-23.0%,nt,nt,nt,-8.6%,nt
Cc1ccc(Nc2nc(C3CC3)cs2)cc1,-12.0%,-15.8%,-21.2%,-3.4,?,-119.3*
CC(=O)c1cccc(NC(=O)c2ccc3c(=O)n4c(nc3c2)CCCCC4)c1,3.2%,nt,nt,10.9,5.01µM*,nt
c1ccc(CNc2ncnc3nc[nH]c23)cc1,-7.1%,-5.0%,4.6%,-4.4,5.7%,-7.9
C/C(CC(=O)Nc1ccccc1F)=N\NC(=O)Cc1ccc(Cl)cc1,-0.7%,nt,nt,1.0,?,nt
O=C(CSc1nnc(CNc2ccccc2)o1)N1CCCc2ccccc21,-11.1%,-5.2%,-3.7%,-15.0,8.91µM*,?
Cc1ccc(C2CC(c3cccc(Br)c3)Nc3nnnn32)cc1 (stereo not drawn),6.3%,-23.5%,-2.6%,4.0,17.8µM*,?
CCOc1cc(/C=C2\N=C(SCC)SC2=O)cc([N+](=O)[O-])c1OC(C)=O,-4.4%,12.6µM*,-18.1%,-3.7,31.6µM*,?
CCOc1cc(/C=N/NC(=O)c2nn(C)cc2Br)ccc1OCc1ccccc1Cl,-2.2%,-28.6%,-1.8%,-14.7,1.5%,-111.8*
O=C(c1ccc(Cl)c([N+](=O)[O-])c1)N(c1ccccn1)c1ccccn1,5.7%,-6.4%,-3.4%,-5.8,0.2%,?
CCCCC/C=C\C[C@@H]1O[C@H]1C(O)/C=C\C/C=C\CCCC(=O)O (stereo partly drawn),-2.7%,-2.4%,-0.3%,-10.0,18.0%,nt
Cc1ccc(/C=N/n2c(-c3cccs3)n[nH]c2=S)cc1,5.7%,4.47µM*,-11.8%,-2.7,?,60.2
COc1ccc(/C=N/NC(N)=S)cc1OC(=O)c1cccc2ccccc12,-4.4%,-15.5%,?,-0.2,?,?
C[C@H](NC(=O)c1ccc(Cl)c(Cl)c1)c1ccc(-c2ccccc2)cc1,nt,-9.8%,-1.4%[11.4 µM],nt,5.3%[13.5 µM],nt
Nc1nc(N)[n+]([O-])c(N)c1NCO,nt,-9.0%,-0.4%[11.4 µM],nt,9.2%[13.5 µM],nt
COc1cc(OC)cc(-c2cc3nc(C)cc(N4CCN(C(=O)c5ccco5)CC4)n3n2)c1,-1.4%,?,2.8%,0.6,?,-17.2
CCOC(=O)c1c(C)[nH]c(C(C)=O)c1C,-1.6%,-14.7%,-6.7%,-8.7,8.91µM*,24.7
Cc1cc(N2CCCCC2)ccc1[N+](=O)[O-],0.1%,22.4µM*,12.8%,25.9,-0.6%,30.5
CO[C@H]1COC(=O)C/C=C\[C@H](C)[C@@H](NS(=O)(=O)c2ccc(C)cc2)COC(=O)CCC[C@@H]1C,6.4%[17.5 µM],nt,nt,nt,?,nt

# Source: PubChem (National Center for Advancing Translational Sciences (NCATS))
